The list is not random: actives were taken first. Their share in the collection is about 19%.
DT40 TDP1 CPT: qHTS for Inhibitors of human tyrosyl-DNA phosphodiesterase 1 (TDP1): qHTS in cells in presence of CPT | Potency, µM (doses to about 46.2 µM), most hits filed as inhibitors | chicken DT40 Tdp1-/-;hTDP1 cells + 20 nM CPT, ATP luminescence, 48 h | 12% of 420,000 active | AID 686979, 2013; also: nearly all actives have a fitted effect of over 55% in size
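Chicken DT40 Tdp1-/- cells stably complemented with human TDP1 were seeded at 400 cells/well in medium containing 20 nM camptothecin, exposed to pin-transferred compounds, and grown at 37 °C for at least 48 hr. Viability was read as ATP luminescence.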
IL1B secr inh: qHTS for Inhibitors of Inflammasome Signaling: IL-1-beta AlphaLISA Primary Screen; 4.7% of 360,000 active; THP-1 LPS/ATP IL-1B secretion, AlphaLISA, 16 h; stronger effect = lower value; activity change, % at 57.5 µM; AID 743279, 2014; in the data active = activity change below about -50%; inconclusive = mostly about -30% to -49%
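THP-1 cells pretreated 1 hr with compounds (up to 57.5 uM final), then stimulated with LPS (250 ng/mL final) plus ATP (1.25 mM final); secreted IL-1B measured by AlphaLISA after 16 hr, decreased signal indicating inhibition.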
TDP1 cell noCPT: qHTS for Inhibitors of human tyrosyl-DNA phosphodiesterase 1 (TDP1): qHTS in cells in absence of CPT; Potency, µM (highest dose often 46.2 µM), most hits filed as inhibitors; 15% of 420,000 active; AID 686978, 2013; DT40 Tdp1-/- hTDP1 cells, no CPT, ATP luminescence, 48 h; also: nearly all actives have a fitted effect of over 55% in size
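Seeded 400 DT40-hTDP1 cells/well (vehicle DMSO, no 20 nM CPT); pinned compounds; ≥48 hr at 37 °C; CellTiter-Glo luminescence as viability measure.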
ELG1 repair inh: qHTS screen for small molecules that inhibit ELG1-dependent DNA repair in human embryonic kidney (HEK293T) cells expressing luciferase-tagged ELG1 | 2.3% of 330,000 active | Potency, µM (top dose mostly 46.1 µM), hits mostly inhibitors | AID 504467, 2011 | HEK293T ELG1-luciferase reporter, luminescence, 16 h; DNA damage induced by 5-fluorouridine; also: nearly all actives have a fitted effect of over 55% in size
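Overnight (16 hr) co-exposure of 2,000 cells/well to 5-fluorouridine and compound at 37 °C preceded detection. Luciferase was quantified via ONE-Glo luminescence; loss of signal denotes inhibition.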
TDP1 block: qHTS Assay for Inhibitors of Tyrosyl-DNA Phosphodiesterase (TDP1). recombinant TDP1, AlphaScreen DNA substrate cleavage. 0.28% of 350,000 active. Potency, µM (doses to about 130 µM), actives largely listed as inhibitors; also: nearly all actives have a fitted effect of over 40% in size
Target sequence (Q9NUW8 whole entry, looked up): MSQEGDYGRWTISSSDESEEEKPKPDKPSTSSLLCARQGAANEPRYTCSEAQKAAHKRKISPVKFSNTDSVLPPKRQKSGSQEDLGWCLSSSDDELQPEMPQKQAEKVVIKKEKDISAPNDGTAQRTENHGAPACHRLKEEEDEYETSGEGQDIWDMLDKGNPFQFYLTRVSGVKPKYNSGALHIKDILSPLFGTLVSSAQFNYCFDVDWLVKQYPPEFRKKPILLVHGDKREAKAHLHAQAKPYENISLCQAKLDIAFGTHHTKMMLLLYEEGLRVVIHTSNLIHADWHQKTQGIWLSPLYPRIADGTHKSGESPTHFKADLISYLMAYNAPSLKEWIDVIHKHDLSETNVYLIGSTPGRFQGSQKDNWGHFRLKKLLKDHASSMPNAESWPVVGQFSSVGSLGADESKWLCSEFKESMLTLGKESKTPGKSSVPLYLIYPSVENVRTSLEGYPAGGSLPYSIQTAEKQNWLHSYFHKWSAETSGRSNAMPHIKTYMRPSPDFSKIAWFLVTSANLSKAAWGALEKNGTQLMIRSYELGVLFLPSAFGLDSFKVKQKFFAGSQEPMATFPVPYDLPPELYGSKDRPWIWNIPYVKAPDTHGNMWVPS
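Compounds were preincubated with Tdp1 (1 nM final) for 15 min at room temperature before substrate (15 nM final) started a 5 min reaction; beads (10 ug/ml final) were then added for 10 min before AlphaScreen detection.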
Giardia kill: Small Molecules that selectively kill Giardia lamblia: qHTS | 0.15% of 340,000 active | Giardia lamblia trophozoite viability | activity change, % at 7.66 µM, hits read low; in the data active = activity change below about -80%; inconclusive = between about -30% and that limit;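 also: parasites exposed to compound for two days anaerobically before the ATP read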
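ATP-content bioluminescence gauges trophozoite survival. Cells (100/well) receive compound and incubate anaerobically for 48 hrs at 37 deg C; detection reagent follows for 15-30 min at room temperature.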
A number is an active result; – = inactive; ? = inconclusive; · = no result given; [ ] = dose if it differs, or a comment. Unless noted, calls follow the shape of the dose curve; as a rule, active = well fitted curve in the direction sought with a large enough effect; inconclusive = small, poorly fitted or top-dose-only effect, or another doubt; inactive = no such curve, though single readings can be large; an effect the other way counts as inactive or inconclusive.

SMILES	DT40 TDP1 CPT	IL1B secr inh	TDP1 cell noCPT	ELG1 repair inh	TDP1 block	Giardia kill
CNS(=O)(=O)c1ccc2nc(NC(=O)/C=C/c3ccco3)sc2c1	?	–	–	–	?	–
Cc1cccc(Cc2c(C)nc3nc(SCC(=O)NCc4ccc(F)cc4)nn3c2C)c1	16.4µM	·	23.1µM	·	–	·
CC(=O)Oc1c(C(=O)c2nnc(C)o2)c(=O)n(C)c2ccccc12	?	–	–	?	·	–
CCC1CCCCN1CCCNC(=O)C1CCN(c2nnc(-n3cccc3)s2)CC1 (stereo not given)	–	–	–	–	–	–
COC(=O)[C@@]12C[C@@H](CC(=O)NCc3ccc(OC)c(OC)c3)C(=O)N(CCc3ccc(OC)c(OC)c3)C1=CCC(C)(C)C2	16µM	–	15µM	·	·	·
CC(C)Sc1nc2sc3c(c2c2nnc(SCC(=O)NCc4ccco4)n12)CCCC3	?	–	18µM	?	–	–
Cc1ccc(/C=N/NC(=O)CSc2nnc(-c3ccc(Cl)cc3)n2-c2ccc(Cl)cc2)o1	23.1µM	–	?	?	–	–
N#C/C(=C\c1ccc(N2CCCC2)c([N+](=O)[O-])c1)c1nc2ccccc2[nH]1	–	–	–	?	–	–
COc1ccc(Nc2nnc(Cc3ccncc3)c3ccccc23)c(OC)c1	–	-57	–	?	·	–
CN(C)c1ccc(/C=N/NC(=O)C2CC2c2ccccc2)cc1 (stereo not given)	–	–	–	–	–	–
C/C(=N\Nc1nc2ccccc2[nH]1)c1ccc(Cl)s1	?	-97	23µM	?	–	–
CC(=O)Oc1ccc(Cn2c(C)c(C(=O)NCc3ccc4c(c3)OCCO4)sc2=O)cc1	?	–	16µM	·	·	·
O=C(Nc1ccc(Br)cc1)Nc1ccccc1F	15µM	-66	15µM	?	–	–
OC(COC(c1ccc(Cl)cc1)c1ccc(Cl)cc1)CN1CCCC1 (stereo not given)	?	-51	–	·	–	–
Cc1ccc(NCc2nnc(SCC(=O)NCc3ccco3)n2CC2CCCO2)c(C)c1 (stereo not given)	–	–	–	–	–	–
Cc1ccc(S(=O)(=O)NCCc2nnc3ccc(SCc4ccc(F)cc4)nn23)cc1	16µM	·	18µM	·	–	·
CN1CCN(C(=O)CCN2C(=O)S/C(=C/c3ccc(Cl)cc3)C2=O)CC1	13µM	–	13µM	–	–	–
O=C(CCNS(=O)(=O)c1ccc(F)cc1)N1CCN(c2ncccn2)CC1	–	–	–	·	·	·
COc1ccccc1NC(=O)c1c(NC(=O)c2cccs2)sc2c1CCC(C(C)(C)C)C2 (stereo not given)	–	·	–	·	·	·
CCOC(=O)C1=C(C)N=c2s/c(=C\c3cccn3C)c(=O)n2C1c1cccc(OC)c1OC (stereo not given)	?	–	21µM	?	–	–
CCOC(=O)Cc1csc(SCC(=O)Nc2cccc(Cl)c2)n1	?	–	15µM	?	–	–
COc1ccnc(Oc2ccccc2)c1C(=O)N/C=N/OCc1ccccc1F	–	–	?	?	·	–
COc1ccc(S(=O)(=O)NCC(c2ccco2)N2CCN(c3ccccc3F)CC2)cc1OC (stereo not given)	?	·	?	·	–	·
COc1cccc(OCc2cc(C(=O)N(C)Cc3nc(C)cs3)no2)c1	?	–	?	?	–	–
Cn1ncc2c(NCCc3ccccc3)nc(Cl)nc21	23.1µM	–	20.6µM	·	·	–
SMILES	DT40 TDP1 CPT	IL1B secr inh	TDP1 cell noCPT	ELG1 repair inh	TDP1 block	Giardia kill
S=C1NC[C@H](Cc2ccccc2)N1CCCCC1CCCCC1	?	–	26µM	–	–	–
COCCNC(=O)c1cc(-c2ccccc2)n(Cc2cc(C)no2)n1	–	–	–	–	·	–
COc1ccccc1NC(=O)C1=C(C)Nc2nc(-c3cccnc3)nn2C1c1ccccn1 (stereo not given)	?	–	–	·	·	–
CC(CC(=O)Nc1ccc2c(c1)c(=O)n(C)n2-c1ccccc1F)c1ccccc1 (stereo not given)	6.5µM	–	5.8µM	·	·	·
Cc1cc(C(=O)OCC(=O)Nc2ccccc2)c(C)o1	–	–	–	–	–	–
CN1CCN(C(=O)CSc2ccc(C(F)(F)F)cc2[N+](=O)[O-])CC1	–	–	–	–	–	–
Cn1nc(C(F)(F)F)c(-c2ccc(F)cc2)c1NC(=O)Nc1ccc(F)cc1	16µM	·	15µM	–	–	–
O=C(COc1ccccc1)Nc1cccc2nsnc12	–	–	–	–	–	–
Cc1ccc(/C=C/c2onc(C)c2S(=O)(=O)N2CCC(C(=O)N3CCN(c4ccccc4F)CC3)CC2)cc1	21µM	·	2.6µM	·	–	·
CCCNC(=O)C1CCC(Cn2c(=O)c3sccc3n(Cc3ccccc3C)c2=O)CC1 (stereo not given)	–	·	–	·	–	·
CCCCC1CCC(C(=O)NCC(c2ccco2)N2CCOCC2)CC1 (stereo not given)	·	·	·	–	–	·
COc1ccc(-c2noc(C3CCCN(C(=O)Nc4ccccc4F)C3)n2)cc1 (stereo not given)	?	–	23µM	?	–	–
CCCCOc1ccc(C(=O)C(CN2CCOCC2)c2ccccc2)cc1 (stereo not given)	13µM	-98	15µM	?	–	–
CCCn1ccnc1SCC(=O)Nc1c(C)n(C)n(-c2ccccc2)c1=O	–	–	–	–	–	–
CCN(Cc1cnn(C)c1)C(=O)CC1C(=O)NCCN1Cc1cccc(OC)c1OC (stereo not given)	–	–	–	–	–	–
COc1ccc(Sc2ccc(-c3nc4cnccn4c3NC3CCCCC3)cc2OC)cc1	15µM	?	13µM	?	–	–
CCN(CC)S(=O)(=O)c1ccc(N2CCOCC2)c(NC(=O)CCOc2ccccc2)c1	?	–	15µM	?	–	–
COc1ccc(N(CC(=O)NCc2ccc3c(c2)OCO3)S(=O)(=O)c2ccc(O)c(C(=O)O)c2)cc1	–	–	–	·	·	–
CC(=O)Oc1ccccc1Cn1c(C)c(C(=O)NCc2cccc(Cl)c2)sc1=O	?	–	?	·	·	·
Clc1ccc(-c2nc(C3CCCCC3)no2)cc1	–	–	–	?	–	–
CCN1CCN(C(c2ccccc2Cl)c2c(O)cc(C)n(CCOC)c2=O)CC1 (stereo not given)	–	·	–	·	–	·
COc1cccc(OCc2nc3ccccc3n2CCOc2ccccc2)c1	?	·	?	·	–	·

Screens as filed in PubChem BioAssay.
